Source: PubChem (National Center for Advancing Translational Sciences (NCATS))
FMDV Renilla: Primary qHTS Assay for Foot and Mouth Disease Virus Antivirals against NCGC Sytravon and CBC Compound Libraries: Renilla Luciferase Signal; FMDV replicon cells, Renilla luciferase signal; Potency, µM (highest dose often 57.5 µM), usual class: inhibitors; 120,000 compounds, 0.32% hits; AID 1745857, 2022; also: nearly all actives have a fitted effect of over 55% in size
FMDV FLuc: Primary qHTS Assay for Foot and Mouth Disease Virus Antivirals against NCGC Sytravon and CBC Compound Libraries: Firefly Luciferase Signal. FMDV antiviral cell assay, firefly luciferase signal. 120,000 compounds, 0.23% hits. AID 1745856, 2022. Potency, µM (series often up to 57.5 µM), actives largely listed as inhibitors; also: nearly all actives have a fitted effect of over 60% in size
Of the large screens only hits and unclear results are named; the others gave an inactive call. A selection: hits, their analogues and other compounds. The true share with any hit is near 0.45%. Calls follow the shape of the full dose curve.

O=C(O)c1cc([N+](=O)[O-])ccc1OC(F)F	none
COc1cc2c(cc1OC)C(c1ccc(Cl)c(Cl)c1)C1=C(CCCC1=O)N2 (configuration not stated)	none
CC(=O)Oc1ccc2c(C)c(CC(=O)NC3CCCCCC3)c(=O)oc2c1OC(C)=O	none
Oc1ccc(-c2nc(-c3cc(F)ccc3F)cs2)cc1	none
Cc1cccc(-n2nnnc2C2(N3CCCC3)CCCC2)c1	none
CCN(Cc1cccs1)C(=O)CCl	none
CCOC(=O)C(=O)CC(=O)c1cc(Cl)ccc1Cl	none
Cc1cc(N2CCCC2)nc(Nc2ccc(NS(=O)(=O)c3ccc(Br)cc3)cc2)n1	FMDV FLuc 32µM
CCc1nc2ccccc2n1CCCCOc1ccccc1C	FMDV Renilla inconclusive, FMDV FLuc 11µM
Cc1ccccc1OCC(O)Cn1c(=N)n(CCN2CCCCC2)c2ccccc21 (configuration not stated)	none
COc1ccccc1OCCn1cc(C(=O)C(F)(F)F)c2cc(Br)ccc21	none
COc1cc(OC)c(NC(=O)CCc2c(C)nc3cc(-c4ccccc4OC)nn3c2C)cc1Cl	none
COc1ccc(-n2ccnc(NCCc3ccccc3)c2=O)cc1OC	none
COc1ccc2cc(/C=C(/C#N)c3nc4ccccc4[nH]3)ccc2c1	FMDV Renilla 10µM
O=C(O)c1ccccc1C(=O)/C=C/c1ccc(Cl)cc1	FMDV Renilla 28µM
CCCc1cc(=O)n2c(C(=O)NCc3ccccc3)c(C(=O)Nc3cccc(C)c3C)sc2n1	none
CCC(C)NC(=O)c1ccc(N(C)C2CCCCC2)cc1 (configuration not stated)	none
Cc1cc(C(=O)Cn2c(Cl)nc3c2c(=O)n(C)c(=O)n3C)c(C)n1Cc1ccc(F)cc1	none
Cc1cc(C)cc(C(=O)NCCc2csc(-c3ccc(C(F)(F)F)cc3)n2)c1	none
CCc1nn2c(=O)cc(CNc3ccccc3NC(=O)c3ccccc3)nc2s1	none
O=C(COC(=O)c1ccccc1-c1ccc(C(F)(F)F)cc1)c1cccc([N+](=O)[O-])c1	FMDV Renilla 8.9µM, FMDV FLuc 10µM
O=C(Nc1cccc(C(F)(F)F)c1)C(=Cc1cccc(Oc2ccccc2)c1)C(=O)Nc1cccc(C(F)(F)F)c1	FMDV Renilla 4µM, FMDV FLuc 4.5µM
O=C(CC1CCCCC1)Nc1ccc(-c2nc3ccccc3s2)cc1	none
COC(=O)COc1ccc2c(c1)O/C(=C\C1=Cc3ccccc3OC1C)C2=O (configuration not stated)	none
O=C(Nc1ccc(C23CC4CC(CC(C4)C2)C3)cc1)c1ccccc1Cl	none
Cc1cccc(-n2nnnc2S(C)(=O)=O)c1	FMDV Renilla inconclusive, FMDV FLuc 28µM
COC(=O)c1ccc(CO/N=C/c2ccc(OCc3ccc(Cl)cc3)c(OC)c2)cc1	none
CCN(Cc1ccc(OC)cc1)Cc1cc(=O)oc2ccc(C)cc12	none
Cc1cc(C)n(-c2ncnc3scc(-c4ccc(Cl)cc4)c23)n1	none
CN(C)CCCNC(=O)c1cc(-c2ccc(-c3ccccc3)cc2)nc2ccccc12	FMDV Renilla 8.9µM
Cc1cccc2[nH]cc(C3=CCN(C(=O)CCc4ccccc4)CC3)c12	none
Cc1ccc(-n2ncc3c(NC4CCCCCC4)ncnc32)cc1Cl	none
CCc1c(C)sc2c1CCN(C(=O)Nc1ccccc1C(=O)OC)C2c1ccc(F)cc1 (configuration not stated)	none
O=C1CC(c2ccccc2O)Cc2nc(N3CCN(c4ccccc4F)CC3)ncc21 (configuration not stated)	FMDV Renilla 11µM, FMDV FLuc inconclusive
CCOC(=O)Cc1ccc(NC(=O)n2ncc3cc(Cl)ccc32)cc1	FMDV FLuc 7.9µM
CCN(CC)c1cc(C)nc(Nc2ccc(NC(=O)CCCc3ccccc3)cc2)n1	FMDV Renilla 32µM, FMDV FLuc inconclusive
COC(=O)c1ccc(CO/N=C/c2ccc(Cl)cc2Cl)cc1	FMDV FLuc 7.9µM
CCOC(=O)c1ccc(Oc2c(C(F)(F)F)oc3cc(O)ccc3c2=O)cc1	FMDV Renilla 25µM, FMDV FLuc inconclusive
CCCCOC(=O)c1ccc(NC(=O)c2ccc3c(c2)CCCN3S(C)(=O)=O)cc1	FMDV Renilla 22µM, FMDV FLuc 28µM
COc1ccc(NC(=O)C(C)Oc2cccc(C)c2C)c2cccnc12 (configuration not stated)	FMDV Renilla 4µM, FMDV FLuc inconclusive
CCN(CC)c1cc(C)nc(Nc2ccc(NS(=O)(=O)c3ccc(OC)c(OC)c3)cc2)n1	FMDV FLuc inconclusive
Cc1ccc(/C=C/C(=O)c2c(C)nc3ccc(Br)cc3c2-c2ccccc2)o1	none
CCC1CCCCN1C(=O)Cn1c(=O)n(-c2ccccc2)c(=O)c2sccc21 (configuration not stated)	none
COC1CC(OC2CCC3(C)C(CC[C@@H]4[C@@H]3CCC3(C)C(C5=CC(=O)OC5)C(OC(C)=O)CC43O)C2)OC(C)C1O (some centres not stated)	none
O=C(Nc1ccc(C23CC4CC(CC(C4)C2)C3)cc1)c1cccc(Cl)c1	FMDV FLuc 0.35µM
Cc1c(C(=O)OC2CCCCCC2)[nH]c2c1C(=O)CC(c1ccccc1)C2 (configuration not stated)	none
